About 2,000 (0.91%) of roughly 220,000 compounds were called active. About 2% were inconclusive and are not listed. No stated cut-off is given here; in the data, inconclusive means inhibition above about 80% without an active follow-up result; inactive means below that; test concentration not stated here. Only a sample is shown. Potency and affinity values are given separately.

Results on 25 compounds are retold here after PubChem BioAssay AID1626 (SRMLSC, 2009).

This experiment is described as follows: M. tuberculosis H37Rv growth inhibitors, H37Rv strain (AID 1626).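 Further: bacteria incubated seven days before Alamar blue readout; 0% = bacteria only wells and 100% = bacteria with antibiotic wells.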 Particulars: active compounds read high, concentration not given here.
With `CC(=O)Oc1ccc2oc(C)c(C(=O)N3CCOCC3)c2c1`, the inhibition is -12.9% (inactive). The figure for `COc1ccc(OC)c(S(=O)(=O)Nc2ccc3oc4c(c3c2)C(=O)CCC4)c1` is -4.7% (inactive). `COc1ccc(-n2c(O)c(C(C)=NCc3ccc4c(c3)OCO4)c(=O)[nH]c2=O)cc1`: the inhibition is 0.11% (inactive). The figure for `CC(C)N(C(=O)CC1ON(C)C(=O)N1c1ccc(Cl)cc1)C(C)C` (stereo not given) is -4.4% (inactive). Consider `CCOC(=O)C1=C(C)N=c2s/c(=C/c3ccccc3)c(=O)n2C1c1ccc(OC)c(OC)c1` (stereo not given), for which the inhibition is 1% (inactive). The result for `CCOC(=O)C1=C(c2ccccc2)N=c2s/c(=C\c3cc(OC)c(OC)c(OC)c3)c(=O)n2C1c1cccs1` (stereo not given) reads -2.92% (inactive); that for `S=C(NCCc1ccccc1)Nc1ccccc1N1CCOCC1`, 0.99% (inactive); that for `COc1ccc([N+](=O)[O-])cc1NC(=O)C(C)OC(=O)c1cccnc1Cl` (stereo not given), -2.19% (inactive). The result for `CC1=C(C(=O)Nc2ccccn2)C(c2ccc(Cl)cc2)NC(=S)N1` (stereo not given) reads -5.44% (inactive); that for `CCOC(=O)c1cnc(Nc2nc3ccccc3o2)nc1CSc1ncccn1`, 0.18% (inactive); that for `CCOC(=O)c1cnc(Nc2nc3ccccc3o2)nc1CSC(=S)N(CC)CC`, -2.38% (inactive).

Consider `O=C1c2cc(O)cc(O)c2C(=O)c2c1cc(O)c([C@@H](CO)CCO)c2O`, for which the inhibition is -0.07% (inactive). For the compound `Cc1cc(NC(=O)CCCC(=O)N(c2ccccc2)C(C(=O)NC2CCCCC2)c2cccs2)no1` (stereo not given), the inhibition is -3.8% (inactive). As for `Cc1ccc([N+](=O)[O-])cc1N(CC(=O)NC1CCCC1)S(C)(=O)=O`, the inhibition is 1.23% (inactive).

`Cc1c(/C=N\NC(=O)C2COc3ccccc3O2)c2ccccc2n1C` (stereo not given): the inhibition was 10.6% (inactive).

As to `C#CCNC(=O)C1=C[C@@H](C2CC2)[C@H](CCCO)[C@@H](OCC)O1`, the inhibition was -9.56% (inactive). As for `O=C(Nc1nnc(-c2ccncc2)o1)C1CCCCC1`, the inhibition was 0.18% (inactive). In the case of `O=C(Nc1nnc(-c2ccco2)o1)C1CCCCC1`, the inhibition is 3.01% (inactive).

In the case of `CC(=O)Nc1nnc(-c2ccc(Cl)s2)o1`, the inhibition is 2.92% (inactive). In the case of `CCC(=O)Nc1nnc(-c2ccc(Cl)s2)o1`, the inhibition was 13.6% (inactive).

Consider `Cc1cc(C(=O)COc2ccc(Cl)cc2Br)c(C)n1C`, for which the inhibition is -4.24% (inactive). The result for `CCN(CC)C(=O)C1CCCN(c2ccc([N+](=O)[O-])cc2/C=N/NC(=O)c2ccccc2)C1` (stereo not given) reads 9.19% (inactive). Turning to `Cc1ccc(CNC(=O)CCc2nc(-c3cccs3)no2)cc1`, the inhibition is 6.02% (inactive).

On to `CCN(CC)S(=O)(=O)c1ccc(NS(=O)(=O)CC23CCC(CC2=O)C3(C)C)cc1` (stereo not given), for which the inhibition was -3.32% (inactive). Regarding `C=CCNC(=O)c1ccc(-n2cccc2)cc1`, the inhibition is 8.71% (inactive).

By inhibition is commonly meant the drop in the measured response relative to a control, in per cent.
